Source: PubChem (National Center for Advancing Translational Sciences (NCATS))
Shown are actives, neighbours in structure and some others; about 8.3% of the full set was active somewhere.
VP16 counter: counter-screen for ROR gamma inhibitors: Gal4-VP16 reporter | Drosophila S2 Gal4-VP16 UAS-luciferase, luminescence, 20 h | Potency, µM (top dose mostly 53.6 µM), without a hit: top-dose activity, negative = inhibition, actives largely listed as inhibitors | hit rate 3.5% among 310,000;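 note: Gal4-VP16 expression switched on by copper sulfate through the metallothionein promoter; potency is the fitted concentration of half-maximal effect; % is set by controls: 0 for no effect and ±100 for the full control effect; nearly all actives have a fitted effect of over 50% in size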
SW480 rerep: inducers of DNA re-replication in SW480 colon cancer cells. SW480 DNA re-replication, Hoechst DNA content imaging, 48 h. Potency, µM (titrated, usually from 46.1 µM), inactives show at the highest dose re-replication activation, usual class: activators. hit rate 1.8% among 340,000. AID 624297; note: potency is the fitted concentration of half-maximal effect; % of control where 0% means no effect; nearly all actives have a fitted effect of over 55% in size
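DNA re-replication was detected as more nuclei of elevated Hoechst intensity after 48 hr exposure to compound (23 nL pinned per well of 250 cells).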
MCF10A rereplic: inducers of DNA re-replication in MCF 10A breast cells. MCF 10A DNA re-replication, Hoechst nuclear intensity, 48 h. Potency, µM (titrated, usually from 46.1 µM), without a hit: at the top dose activity, positive = re-replication, usual class: activators. hit rate 2.9% among 350,000. AID 624296; note: potency is the fitted concentration of half-maximal effect; % of control where 0% means no effect; nearly all actives have a fitted effect of over 50% in size
Giardia kill: Giardia lamblia killing; activity change, % at 7.66 µM, hits read low; Giardia lamblia trophozoite viability; hit rate 0.15% among 340,000; AID 540267; in the data active = activity change below about -80%; inconclusive = between about -30% and that limit;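 note: parasites exposed to compound for two days anaerobically before the ATP read; % is set by controls: 0 for no effect and ±100 for the full control effect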
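Each well holds 100 Giardia trophozoites and compound. After two days (48 hrs) at 37 deg C in anaerobic conditions, ATP is quantified by luminescence.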
RORg inh: inhibitors of mouse ROR gamma transcriptional activity | P51450 | Drosophila S2 Gal4-RORgamma UAS-luciferase reporter, 20 h | Potency, µM (series often up to 53.6 µM), for the others: top-dose activity change, negative = inhibition, most hits filed as inhibitors | hit rate 5.4% among 310,000; note: potency is the fitted concentration of half-maximal effect; % is set by controls: 0 for no effect and ±100 for the full control effect; nearly all actives have a fitted effect of over 60% in size
Target sequence (P51450 whole entry, looked up, the tested form may be a part): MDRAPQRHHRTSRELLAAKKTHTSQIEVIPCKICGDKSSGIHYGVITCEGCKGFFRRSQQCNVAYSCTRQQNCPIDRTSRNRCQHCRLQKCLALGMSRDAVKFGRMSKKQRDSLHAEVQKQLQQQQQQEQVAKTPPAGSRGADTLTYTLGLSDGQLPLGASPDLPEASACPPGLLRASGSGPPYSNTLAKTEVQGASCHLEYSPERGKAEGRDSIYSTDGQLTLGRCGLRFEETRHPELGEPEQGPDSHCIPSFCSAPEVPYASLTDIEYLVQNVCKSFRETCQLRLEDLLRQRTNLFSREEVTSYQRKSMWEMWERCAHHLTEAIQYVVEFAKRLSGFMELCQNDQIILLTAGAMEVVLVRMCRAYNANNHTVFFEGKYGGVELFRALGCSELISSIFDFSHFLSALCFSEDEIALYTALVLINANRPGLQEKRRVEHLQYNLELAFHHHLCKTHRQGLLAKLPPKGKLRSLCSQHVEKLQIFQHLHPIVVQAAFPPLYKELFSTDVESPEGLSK
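Stably transfected Drosophila Schneider cells are the test system, with ROR gamma fused to Gal4 and luciferase under UAS control; luminescence is read after 20 hr of 700 uM copper sulfate induction at ambient temperature.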
Chronic BCR inh: chronic active BCR signaling inhibition; hit rate 0.05% among 340,000; Potency, µM (titrated, usually from 46.1 µM), for the others: top-dose activity change, negative = inhibition, most hits filed as inhibitors; ABC-DLBCL IkBa-CBG/CBR reporter, luminescence ratio, 4 h; AID 493014; active = well fitted inhibition curve with a large enough effect in the signal ratio, with a control signal flat, not every such curve was filed as active; inconclusive = small, poorly fitted or top-dose-only effect, or effect the other way, or a change in a side signal; the % refers to the signal ratio;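 note: potency is the fitted concentration of half-maximal effect; plate controls were basal doxycycline-induced cells for no effect and cells given 10 µM MG132 for full effect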
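Cell line TMD8 (human ABC DLBCL), stably expressing tet-inducible CBG68-IkBa fusion and CBR; IMDM/0.5% FBS; cpd up to 46 uM; dox induction, 4 h, 37C/5% CO2; dual luminescence; green/red ratio; MG132 control.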
* = called active by the depositor; ? = inconclusive; nt = not tested or not shown; [ ] = dose if it differs, or a comment. Unless noted, calls come from the whole dose curve; as a rule, active = well fitted curve in the direction sought with a large enough effect; inconclusive = small, poorly fitted or top-dose-only effect, or another doubt; inactive = no such curve, though single readings can be large; an effect the other way counts as inactive or inconclusive.

SMILES	VP16 counter	SW480 rerep	MCF10A rereplic	Giardia kill	RORg inh	Chronic BCR inh
CC(C)c1ccc(Nc2nnc(SCC(=O)NCC3CCCO3)s2)cc1 (centres undefined)	nt	-4.5%	-0.9%	-17.6	nt	-12.5%
COc1cc(OC)cc(C(=O)NC(=S)Nc2ccc(N3CCCC3)cc2)c1	?	nt	22.8%	11.6	3.16µM*	?
O=C(COc1ccc(Cl)cc1Cl)NNC(=S)NCc1ccco1	?	-0.4%	?	-16.6	3.16µM*	-29.2%
Cc1c(NC(=O)c2ccc(Br)s2)c(=O)n(-c2ccccc2)n1C	2.3%	22.8%	-4.7%	-6.5	2.3%	0.3%
CCCCOc1ccc(/C=N/NC(=S)Nc2cc(C)ccc2C)cc1	5.01µM*	-0.3%	21.0%	-3.2	6.31µM*	-18.1%
CCN(CC)C1=N/C(=C\c2ccc(OC)cc2)C(=O)N1c1ccccc1	2.7%	16.4µM*	18.4µM*	5.5	0.3%	-3.9%
CN(C)C1CCN(CCCOc2ccc(-c3ccc(C#N)cc3)cc2)C1 (centres undefined)	-3.3%	nt	nt	nt	1.9%	nt
CN(CCC#N)C(=O)COC(=O)c1c2c(nc3ccccc13)/C(=C/c1ccco1)CC2	-1.6%	11.6µM*	?	9.2	?	?
O=C(Cc1ccccc1)Nc1ccc(N2CCCCC2)cc1	-13.5%	3.6%	10.5%	-29.8	-11.6%	-9.3%
C[C@@H]1C(=O)O[C@H]2[C@@H](O)[C@@]34[C@H]5CC(C(C)(C)C)[C@]36[C@@H](OC(=O)[C@@H]6O)O[C@@]4(C(=O)O5)[C@@]12O (some centres undefined)	0.4%	nt	nt	nt	-1.8%	nt
O=C(Nc1ccc(OC(F)(F)F)cc1)N1CCN(c2ccnc3cc(Cl)ccc23)CC1	28.2µM*	20.2%	?	-0.3	?	?
S=C(NCCN1CCCCC1)Nc1ccccc1	-23.4%	-7.0%	5.2%	1.4	-18.4%	-1.5%
CCOC(=O)CSc1nc2ccccc2c(=O)n1CCN1CCOCC1	-15.1%	-1.3%	-1.9%	-9.5	-20.7%	0.4%
O=C(Cc1ccccc1)Nc1ccc(NC(=S)NC(=O)c2ccccc2)cc1	-18.5%	-2.0%	-4.0%	-21.8	-36.4%	-16.6%
Cc1cc(C)cc(NC(=O)c2cc(C)n(Cc3cccs3)c2C)c1	-25.7%	?	18.4µM*	?	-37.0%	?
Cc1ccc(Oc2ccc(S(=O)(=O)NCC(C)(C)N3CCOCC3)cc2)cc1	-1.9%	-10.6%	20.6µM*	3.4	4.5%	-4.5%
COc1ccc(C2SCC(=O)N2CC23CC4CC(CC(C4)C2)C3)cc1 (centres undefined)	-2.6%	?	?	-17.2	-0.3%	-1.9%
Oc1ccc(/C=C/c2ccc3ccccc3n2)cc1	11.2µM*	18.4µM*	?	?	7.94µM*	?
CCOc1cc(/C=N/Nc2nnc(C)n2N)ccc1OC(C)=O	?	18.3%	18.4µM*	-6.7	11.2µM*	?
Cc1cc(C)c(S(=O)(=O)Nc2cccc3cccnc23)c(C)c1	0.316µM*	nt	nt	-9.6	0.0891µM*	nt
CCOC(=O)C1CCCN(C(=O)Cn2sc3nc(C)cc(C)c3c2=O)C1 (centres undefined)	1.78µM*	?	?	-13.5	?	?
C/C(=N\OCC(=O)Nc1ccccc1Br)c1cccs1	8.9%	0.146µM*	?	-11.1	30.4%	?
CC(=O)c1sc(NC(=O)CN2C(=O)CCC2=O)nc1C	nt	-7.7%	?	16.7	nt	nt
CN1CC(=O)N(CC(=O)Nc2ccc(Cl)c(C(F)(F)F)c2)c2ccccc2C1=O	nt	nt	nt	nt	nt	10.3%
COc1ccc(-c2noc(-c3ccccc3F)n2)cc1	?	3.4%	2.5%	26.9	?	?
SMILES	VP16 counter	SW480 rerep	MCF10A rereplic	Giardia kill	RORg inh	Chronic BCR inh
COc1ccccc1CNC(=O)CCC1N=C2c3ccccc3N=C(SCC(=O)Nc3ccc(F)cc3)N2C1=O (centres undefined)	nt	nt	nt	nt	nt	10.9%
CCOc1ccc2c(c1)C(C)=CC(C)(C)N2S(=O)(=O)c1ccc(C)cc1	?	13µM*	23.0%	-11.0	3.98µM*	?
COc1ccccc1-c1cc(C(=O)N/N=C/C=C/c2ccccc2[N+](=O)[O-])c2ccccc2n1	11.2µM*	1.1%	13.6%	-2.3	8.91µM*	-22.1%
COc1ccc(NC(=O)C(=O)N/N=C\c2ccc(CNC(=O)C(=O)Nc3ccc(C)c(C)c3)o2)c(OC)c1	3.16µM*	2.91µM*	?	22.5	11.0%[1.91 µM]	-0.5%
O=C(Cc1cccs1)N/N=C/C=C/c1ccccc1[N+](=O)[O-]	-12.9%	?	-23.5%	0.2	1.9%	12.3%
COc1ccc(-c2noc(-c3ccccc3-c3ccccc3)n2)cc1	12.0%	3.8%	23.1%	-1.9	15.8µM*	?
CCN(CC)c1ccc(C(=O)NC(=S)N2CCN(Cc3ccc4c(c3)OCO4)CC2)cc1	7.08µM*	-7.8%	?	-4.2	6.31µM*	3.1%
S=C(NCC1CCCO1)Nc1ccccc1 (centres undefined)	-3.1%	-0.4%	-7.0%	-14.8	11.2µM*	4.6%
Cn1c(SCC(=O)NCC2CCCO2)ncc(C(=O)Nc2ccc(F)cc2)c1=O (centres undefined)	nt	1.9%	24.7%	17.2	nt	-11.2%
CCOc1ccc(S(=O)(=O)NCCC(=O)NCc2cccnc2)cc1	nt	1.9%	0.8%	11.3	nt	-1.7%
CC(=O)C1=C(O)C(=O)N(c2nccs2)C1c1ccccc1F (centres undefined)	-15.1%	-14.6%	12.4%	-9.6	-14.5%	0.2%
CCOC(=O)Cc1csc(NC(=S)NC(=O)CC(C)C)n1	?	-0.4%	15.7%	-25.7	11.2µM*	?
Cc1ccsc1C1Nc2ccccc2C(=O)N1O (centres undefined)	?	16.4µM*	0.8%	56.5	15.8µM*	3.5%
CCSc1nc2ccc(C)cc2cc1C#N	-6.5%	-2.4%	-1.1%	10.9	-12.1%	?
Cc1ccc(C2(CC(=O)Nc3nccs3)CCOC(C(C)C)C2)cc1 (centres undefined)	?	-155.2%	-81.6%	-25.6	-87.9%	1.0%
C/C(=C\C(=S)Nc1ccccc1)Nc1ccc2ccccc2c1	3.55µM*	?	?	2.4	5.62µM*	?
CCOC(=O)CC(=O)Nc1ccccc1C(=O)O	-4.3%	1.5%	2.5%	23.4	14.6%	0.5%
Cc1ccc(C(=O)NCCCNC(=O)c2ccco2)cc1C	-1.7%	-2.8%	-4.3%	2.4	1.6%	-2.5%
O=C(COC(=O)c1ccc([N+](=O)[O-])o1)NC1CCCCC1	nt	?	7.2%	4.1	nt	-2.0%
CC1CN(S(=O)(=O)c2ccc(C(=O)Nc3ccccc3F)cc2)CC(C)O1 (centres undefined)	nt	-18.6%	8.5%	49.2	nt	-1.1%
O=C(NCCN1CCN(c2ccccc2F)CC1)c1cccn2c(=O)c3ccccc3nc12	3.9%	12.1%	5.17µM*	5.3	-25.2%	2.5%
CC1CCc2nc(NC(=O)CN3CCN(Cc4ccc5c(c4)OCO5)CC3)sc2C1 (centres undefined)	-21.9%	1.6%	13µM*	-14.9	-53.4%	-3.3%
CC(C(=O)O)C1CCC2C3CC=C4CC(O)CC[C@@]4(C)C3CC[C@]12C (some centres undefined)	2.6%	nt	nt	nt	-20.8%	nt
C/C(=N\NC(N)=S)C1C2C3CC4C5CC(C42)C1C53 (centres undefined)	?	21.9%	0.0%	-13.3	1.12µM*	-0.4%
O=C(Nc1ccc(Br)cc1)C1CCCC1	1.2%	-2.6%	0.8%	1.5	-21.2%	-3.1%
